hDAT+cocaine – changed human dopamine transporter uptake under cocaine IC80. B-score at 10 µM. LLC-PK1 hDAT cells, [14C]-dopamine uptake with cocaine IC80; actives deviate in either direction. Q01959. 110,000 tested, 1.3% active;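 active means Z score or B-score, a plate-position-corrected score, falls beyond the plate's 99.7% confidence bounds, in either direction; inactive means both scores lie inside the 99.7% bounds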;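 further: scored against the spread of the other compound wells on the same plate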
PLAP act – human PLAP activation | P05187 | activation fold at 20 µM | AID 696 | purified PLAP enzyme, luminescent substrate read-out; hits give high values | 96,000 tested, 1.2% active; in the data active means activation fold above about 2
Target sequence (P05187 whole entry, looked up): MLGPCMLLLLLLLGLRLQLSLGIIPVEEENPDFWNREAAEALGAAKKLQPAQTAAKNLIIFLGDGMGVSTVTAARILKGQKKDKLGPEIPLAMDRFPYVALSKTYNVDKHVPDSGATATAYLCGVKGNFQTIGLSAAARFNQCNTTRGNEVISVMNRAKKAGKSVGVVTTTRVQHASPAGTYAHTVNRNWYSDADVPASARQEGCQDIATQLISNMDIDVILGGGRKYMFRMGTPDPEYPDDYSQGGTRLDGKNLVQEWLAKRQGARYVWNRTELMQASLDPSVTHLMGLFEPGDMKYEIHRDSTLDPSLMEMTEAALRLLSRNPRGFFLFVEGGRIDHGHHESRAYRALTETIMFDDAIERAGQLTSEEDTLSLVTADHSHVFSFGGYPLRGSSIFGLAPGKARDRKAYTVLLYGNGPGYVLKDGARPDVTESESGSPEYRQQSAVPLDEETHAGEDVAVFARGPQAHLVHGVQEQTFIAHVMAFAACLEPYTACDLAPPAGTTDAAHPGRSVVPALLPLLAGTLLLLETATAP
PostGolgi yeast – growth inhibition of a yeast mutant, post-Golgi transport screen; 98,000 tested, 0.9% active; inhibition, % at 10 µM; post-Golgi transport phenotypic cell assay;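 further: yeast cells grown in 1536-well plates; yeast grown about 18 h at 30C before absorbance read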
D1 mod – allosterically modulates the human D1 dopamine receptor; HEK293 D1, CRE-luciferase, dopamine EC30 potentiation; actives deviate in either direction; B-score at 10 µM; 58,000 tested, 5.9% active;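 active means luminescence count or its row- and column-corrected plate score outside the 99.7% band of the plate's sample wells, on either side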
Cav32 inh – blocks human Cav3.2 T-type calcium channel | AID 449739 | 100,000 tested, 4% active | B-score at 10 µM | O95180 | Cav3.2-expressing cells, Fluo-4 calcium fluorescence FDSS; hits give low values;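 active means single-dose well whose peak fluorescence ratio is a statistical outlier from its plate by either plate-standardised score or position-corrected B-score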
PostGolgi ctrl – growth of the yeast control strain, post-Golgi counter-screen; efflux-deficient yeast background strain, growth absorbance A615, 16 h; 98,000 tested, 5% active; inhibition, % at 10 µM
* = called active by the depositor; · = no result given. Compounds with a hit are over-represented: about 12% of the library has one in this group of screens. Unless noted, no stated cut-off is given here; in the data, active means inhibition above about 30%; inactive means the rest.

SMILES | hDAT+cocaine | PLAP act | PostGolgi yeast | D1 mod | Cav32 inh | PostGolgi ctrl
COc1ccc(C(=O)/C=C(\C)Nc2ccc(NC(C)=O)cc2)cc1 | -0.31 | 1 | -2 | · | 0.35 | -3
CC(Sc1nnc(-c2ccc(Cl)cc2Cl)n1Cc1ccccc1)C(=O)Nc1nccs1 (stereo not drawn) | -0.52 | 1.1 | 0 | · | -8.2* | 12
CC1(C)NC(C)(C)c2nonc2/C1=N\O | 2.8* | 0.8 | -8 | 1.9 | 0.24 | 7
O=C(COc1ccccc1)NNc1c2ccccc2nc2ccccc12 | 0.4 | 0.7 | -4 | · | · | 44*
COc1ccc2cc3c(N)nn(C(=O)C4CCC(C(C)(C)C)CC4)c3nc2c1 (stereo not drawn) | -0.22 | · | · | · | -0.6 | ·
COc1cc2c(cc1NC(=O)CCCN1C(=O)CCC1=O)oc1ccccc12 | 2.7* | 1.5 | 1 | -0.56 | 0.25 | -3
O=S(=O)(Nc1ccc(S(=O)(=O)N2CCCCC2)cc1)c1ccc(Br)s1 | -2.1 | 1.4 | -2 | -0.89 | -5.4* | 12
Cc1cc(OCC(=O)Nc2ccncc2)ccc1Br | -0.81 | 1 | 13 | -3.3* | -2.1 | 23
Cc1noc(C)c1S(=O)(=O)Nc1ccc(C(=O)NCCc2ccccc2)cc1 | 0.03 | 1.1 | -8 | -0.76 | 0.42 | -7
CCC(=O)Nc1cc2nn(-c3ccccc3)nc2cc1Cl | 0.89 | 1 | -2 | -5.4* | 0.39 | -3
N/C(=N\OC(=O)C1CCCCC1)c1ccccn1 | -0.37 | 1 | 0 | · | 0.64 | 2
O=C(CCCn1c(=O)[nH]c2cc(Cl)ccc2c1=O)NCCCN1CCCC1=O | 0.16 | 1.5 | 1 | 0.06 | 0.071 | 1
CCOC(=O)c1ccccc1NC(=O)CSc1nnnn1C | 0.0049 | · | · | · | 0.071 | ·
CSC1=C(C#N)C(c2ccccc2Cl)C2=C(CCCC2=O)N1 (stereo not drawn) | · | 0.9 | · | 0.087 | · | ·
Cc1cc(C)cc(N(CC(=O)N2CCc3ccccc32)S(=O)(=O)c2c(C)noc2C)c1 | 0.052 | 0.9 | 1 | -0.17 | -5.5* | 10
CCn1c(N)c(C(=O)NCCCOC)sc1=S | · | 1.1 | 2 | -0.046 | · | 0
CCc1c(C(=O)NNC(=S)NCCc2ccccc2)csc1C | 0.32 | · | · | · | -2.8 | ·
O=c1ccc(Cl)cn1Cc1ccccc1F | -1 | · | · | · | 0.02 | ·
O=C(O)CC(c1ccc(Cl)cc1)N1C(=O)CCC1=O (stereo not drawn) | 0.15 | 1 | -2 | -0.54 | 0.49 | 2
CC1=[N+]([O-])C(C)(C)CC(C)(C)c2ccccc21 | -0.31 | 0.9 | 5 | 0.29 | 0.015 | 30*
O=S(=O)(NCCSc1nnc(-c2ccco2)n1-c1ccccc1)c1ccccc1 | -0.014 | 1.3 | 11 | 11* | -0.11 | 2
Cc1ccccc1C(=O)O/N=C/c1c(N2CCOCC2)n(C)c2ccccc12 | 0.091 | 0.9 | 54* | · | -1.9 | 40*
Cc1ccc(-c2noc(CCCN3C(=O)c4ccccc4C3=O)n2)cc1 | -0.16 | 1 | 9 | · | -0.62 | 31*
COc1ccccc1N1CCN(c2ncnc3c2oc2ccccc23)CC1 | 0.97 | 1.3 | 6 | -0.16 | -3.2 | 38*
O=C(Nc1ccccc1)c1ccc(N2CCN(c3ccccn3)CC2)c(S(=O)(=O)N2CCOCC2)c1 | -0.12 | 2.1* | 10 | · | -1.6 | 2
SMILES | hDAT+cocaine | PLAP act | PostGolgi yeast | D1 mod | Cav32 inh | PostGolgi ctrl
O=C(NCC1CC1)c1ccc(Nc2nc3ccc(Br)cc3[nH]2)cc1 | 1.6 | 1.4 | -2 | · | -0.086 | 3
Brc1cccc(CN2CCCCCCC2)c1 | 1.1 | 0.2 | 2 | · | -0.19 | 10
Cc1cc2cc(CNC(=O)c3ccc(S(=O)(=O)N(C)C)cc3)ccc2n1C | -0.8 | 1 | 3 | · | 0.56 | 31*
CCC1CCCCN1C(=O)N[C@@H](Cc1ccccc1)C(=O)O (stereo partly drawn) | 0.09 | 0.8 | 14 | 0.39 | 1 | 6
COc1ccc(OC)c(NC(=O)C(=O)N/N=C/c2ccccc2[N+](=O)[O-])c1 | -0.68 | 1.2 | 0 | · | -0.53 | -7
O=c1c(Cc2ccc(Cl)cc2Cl)c(O)ccn1Cc1ccc(Cl)cc1 | 0.31 | 1.3 | 14 | · | -2.4 | 62*
O=C(c1ccc(-n2cnnn2)cc1)N1CCCCC1 | · | · | · | · | 0.11 | ·
CC1CCCC(C)N1C(=O)CSc1nnc(COc2ccccc2)n1-c1ccccc1 (stereo not drawn) | -0.23 | 1.1 | -1 | · | -3.5* | 2
